# Assay outcomes deposited in PubChem by National Center for Advancing Translational Sciences (NCATS).
# TrxR1 substrate: qHTS Assay for Substrates of Mammalian Selenoprotein Thioredoxin Reductase 1 (TrxR1): qHTS. purified TrxR1 substrate turnover, NADPH consumption readout. Thioredoxin reductase 1, cytoplasmic (Rattus norvegicus), O89049. 390,000 tested, 0.01% active. AID 588456, 2011. Potency, µM (highest dose often 114 µM), without a hit: top-dose activity change, negative = substrate turnover; also: potency is read from the fitted curve at half-maximal effect; nearly all actives have a fitted effect of over 50% in size
#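 Rat TrxR1, dispensed at 90 nM, was prereduced with 400 uM NADPH (final) for 5 min at ~22 deg C, then incubated with compound 15 min before 400 uM selenite. A first-read NADPH fluorescence drop versus no-compound background flagged substrates.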
# GALK inhibitor: qHTS Assay for Inhibitors of Human Galactokinase (GALK); P51570; Purified GALK, Kinase-Glo residual ATP luminescence; Potency, µM (titrated, usually from 57.5 µM), without a hit: at the top dose activity change, negative = inhibition, usual class: inhibitors; 270,000 tested, 0.007% active; AID 1868, 2009; also: potency is read from the fitted curve at half-maximal effect
#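 Quantitative HTS: GALK 5 nM, ATP 35 uM, galactose 100 uM, 1 h room temperature, then luciferase-based ATP detection.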
# rTrxR1 inhibitor: qHTS Assay for Inhibitors of Mammalian Selenoprotein Thioredoxin Reductase 1 (TrxR1): qHTS; recombinant rTrxR1, NADPH fluorescence consumption, selenite substrate; Potency, µM (series often up to 114 µM), without a hit: at the highest dose activity change, negative = inhibition, most hits filed as inhibitors; 390,000 tested, 1% active; AID 588453, 2011; also: potency is read from the fitted curve at half-maximal effect; nearly all actives have a fitted effect of over 65% in size
#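 Rat TrxR1 (90 nM in the dispensed reagent) was pre-reduced with 400 uM NADPH for 5 min at room temperature, then incubated with compound for 15 min. After 400 uM selenite was added, NADPH fluorescence (Ex 340/Em 450 nm) was followed for 8 min.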
# PI4K2A inh: qHTS for small molecular inhibitors of PI4K2A; purified PI4K2A, ADP-Glo luminescence, 1 h; active compounds read low; activity change, negative = inhibition, % at 76.9 µM; 420,000 tested, 0.13% active; in the data active = activity change below about -50%; inconclusive = mostly about -30% to -49%;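 also: -100% = wells without enzyme as full effect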
# Target sequence (Q9BTU6 whole entry, looked up): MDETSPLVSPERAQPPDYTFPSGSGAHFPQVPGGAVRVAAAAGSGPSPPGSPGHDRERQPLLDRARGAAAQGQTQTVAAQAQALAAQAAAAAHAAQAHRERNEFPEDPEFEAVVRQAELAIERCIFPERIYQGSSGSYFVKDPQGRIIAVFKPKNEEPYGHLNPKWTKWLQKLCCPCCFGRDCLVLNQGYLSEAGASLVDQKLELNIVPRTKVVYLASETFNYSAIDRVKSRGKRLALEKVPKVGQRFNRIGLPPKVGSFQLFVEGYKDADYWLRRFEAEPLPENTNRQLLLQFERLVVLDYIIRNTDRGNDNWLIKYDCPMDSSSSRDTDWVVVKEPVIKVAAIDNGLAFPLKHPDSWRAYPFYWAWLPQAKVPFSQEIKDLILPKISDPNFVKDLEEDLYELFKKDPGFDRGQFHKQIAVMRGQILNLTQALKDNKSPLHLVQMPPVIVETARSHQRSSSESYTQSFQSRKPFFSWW
#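 PI4K2A activity was measured by ADP-Glo luminescence: enzyme (4 ug/mL stock) and phosphatidylinositol (1.2 mM stock) in Tris pH 7.5/MgCl2/EGTA/Triton X-100 buffer were reacted with ATP (300 microM stock) for one hour at ambient temperature.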
# Integrin act MD: qHTS for Activators of Integrin-Mediated Alleviation for Muscular Dystrophy | 350,000 tested, 0.064% active | Potency, µM (titrated, usually from 38.3 µM), for inactives: at the top dose activation, hits mostly activators | AID 624291, 2012 | alpha7betagal myoblasts, beta-gal FDG fluorescence, 48 h;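 also: potency is read from the fitted curve at half-maximal effect; 100% = response of the positive control SU9516; nearly all actives have a fitted effect of over 60% in size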
#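 Alpha7betagal+/- myoblasts (passage 13) were plated 16-24 hr, then exposed to compounds (1:260 dilution of DMSO stock) for 48 hours at 37C. After MPER lysis, β-galactosidase reporter activity was read as FDG fluorescence (ex 480/em 540) after 30 minutes.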
# LDHA inh: qHTS assay for inhibitors of human lactate dehydrogenase; L-lactate dehydrogenase A chain (Homo sapiens), P00338; 480,000 tested, 0.15% active; activity change, % (values are at about 110 or 230 µM); AID 1347041, 2019; purified LDHA, NADH/diaphorase-resazurin fluorescence; active compounds read low; in the data active = activity change below about -30%; inconclusive = mostly about -25% to -30%;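 also: plate controls were DMSO wells for no effect and wells without enzyme for full effect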
#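 Remaining NADH was detected by diaphorase (0.133 mg/mL) converting 37 µM resazurin to fluorescent resorufin, read at 0 and 20 minutes. The preceding 5-minute room-temperature reaction used 2 nM LDHA, 0.2 mM sodium pyruvate and 0.06 mM NADH at pH 7.4.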
# Starred values were filed as active, the others as inactive; u = inconclusive; x = not tested or not shown; [ ] = dose if it differs, or a comment. Most compounds without a hit are left out; they make up all but 1.1% or so of the library. Unless noted, calls follow the shape of the dose curve; as a rule, active = well fitted curve in the direction sought with a large enough effect; inconclusive = small, poorly fitted or top-dose-only effect, or another doubt; inactive = no such curve, though single readings can be large; an effect the other way counts as inactive or inconclusive. Unless noted, % is scaled to controls: 0 for no effect and ±100 for the full control effect.
SMILES,TrxR1 substrate,GALK inhibitor,rTrxR1 inhibitor,PI4K2A inh,Integrin act MD,LDHA inh
CC(C)c1ccc(N2C(=O)NC(=O)/C(=C\C=C\c3ccco3)C2=O)cc1,-5%,-1%,-22%,-22,0%,-10
CCN(CC)C(=O)c1ccc(NC(=O)CSc2ccc3ccccc3n2)cc1,x,x,x,x,x,1
Cc1oc2cc(OCC(=O)N3CCN(C)CC3)ccc2c(=O)c1-c1ccccc1,x,x,x,x,x,2
COc1ccc(CN2C(=O)NC(=O)/C(=C\c3ccco3)C2=O)cc1,-5%,4%,u,-24,-11%,-2
COc1ccc(/C=C2/C(=O)NC(=O)N(c3ccccc3)C2=O)cc1CN1C(=O)c2ccccc2C1=O,3%,3%,25µM*,-12,27%,-6
O=C1NC(=O)N(Cc2ccc(F)cc2)C(=O)/C1=C\c1ccc([N+](=O)[O-])s1,-11%,x,40µM*,-15,-43%,-2
COc1ccc(/C=C2/C(=O)NC(=S)N(C3CC3)C2=O)cc1CN1C(=O)c2ccccc2C1=O,-1%,0%,u,-8,10%,-36*
COc1ccc(CN2C(=O)NC(=O)/C(=C/c3ccc([N+](=O)[O-])s3)C2=O)cc1,-5%,0%,40µM*,-22,-34%,0
CCCCn1c(C)c(C(=O)OCC)c2cc(O)ccc21,x,x,x,x,x,12
N#CC(C#N)=Cc1ccc(N2CCOCC2)cc1,-9%,-1%,71µM*,20,-23%,-6
COc1ccc(CN2CCNCC2)cc1,-1%,6%,35µM*,-1,15%,-6
COc1ccc(CNCCc2c[nH]c3ccccc23)cc1,x,x,x,x,x,-9
Cc1ccccc1-n1c(O)c(C(c2ccncc2)c2c(O)n(-c3ccccc3C)c(=O)[nH]c2=O)c(=O)[nH]c1=O,5%[57.1 µM],-2%,14µM*,-1,u,-5
Cc1cc(/C=C/c2cccc3sc(C)[n+](CCCCI)c23)ccc1N(CCCl)CCCl,-9%,x,16µM*,x,x,-11
Cc1cc(/C=C/c2ccnc3ccccc23)ccc1N(CCCl)CCCl,1%,x,-33%,x,x,-3
CCc1ccc(N2C(=O)NC(=O)/C(=C/c3cccn3CCOc3ccc(C(C)CC)cc3)C2=O)cc1 (configuration not stated),-2%,-4%,-18%,-16,3%,-11
COc1cccc(N2C(=O)NC(=O)/C(=C/c3ccc4c(c3)Cc3ccccc3-4)C2=O)c1,14%,6%,14µM*,-18,-1%,-24
Cc1ccc(N2C(=O)NC(=O)/C(=C/c3cnc(-c4ccccc4)nc3)C2=O)cc1C,2%,x,6.3µM*,-7,1%,-8
CC(C)c1ccc(N2C(=O)NC(=O)/C(=C\c3cnc(-c4ccccc4)nc3)C2=O)cc1,8%[57.1 µM],2%,10µM*,2,18%,-20
COc1cc(OC)c(OC)cc1/C=C1/C(=O)NC(=O)N(Cc2ccccc2)C1=O,-7%,0%,-23%,-53*,u,5
Cc1ccsc1CNC(C)C(O)c1ccc(O)cc1 (configuration not stated),x,x,x,x,x,-8
N#CC(C#N)=Cc1c[nH]c2ccccc12,x,x,x,x,x,13
CC/C=C(/C)C(=O)NC(C)Cc1ccc(Br)cc1 (configuration not stated),x,x,x,x,x,4
Cc1ccc2c(c1)C(Cc1nc3ccccc3c(=O)n1-c1ccc(Cl)cc1)C(=O)N2 (configuration not stated),x,x,x,x,x,9
Cc1cccc(N2C(=O)NC(=O)/C(=C\c3cnc(-c4ccccc4)nc3)C2=O)c1,-2%,-2%,10µM*,-5,2%,-12
Clc1cccc(-c2ccc(CNC3CN4CCC3CC4)o2)c1 (configuration not stated),x,x,x,x,x,1
